Compound activity (PubChem)
TEAD-YAP inh = TEAD-YAP interaction inhibition, primary screen, TEAD-YAP interaction inhibitor project, luminescence, HEK-TIYL cells; TEAD-Gal4/YAP UAS-luciferase luminescence; inhibition, % at 9.12 µM; 1.4% of 640,000 active; AID 1259422, 2018; in the data active means inhibition above about 32%;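 further: 0% = median of test compound wells and 100% = reference inhibitor wells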
GPR151 activ = activators of human GPR151, primary screen, cell-based, PathHunter beta-arrestin, luminescence; PathHunter beta-arrestin GPR151 cells; G-protein coupled receptor 151 (Homo sapiens), Q8TDV0; 1% of 650,000 active; activation, % at 11.2 µM; in the data active means activation above about 4.9%;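 further: 0% = median of compound wells and 100% = cells with positive control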
Target sequence (Q8TDV0 whole entry, looked up): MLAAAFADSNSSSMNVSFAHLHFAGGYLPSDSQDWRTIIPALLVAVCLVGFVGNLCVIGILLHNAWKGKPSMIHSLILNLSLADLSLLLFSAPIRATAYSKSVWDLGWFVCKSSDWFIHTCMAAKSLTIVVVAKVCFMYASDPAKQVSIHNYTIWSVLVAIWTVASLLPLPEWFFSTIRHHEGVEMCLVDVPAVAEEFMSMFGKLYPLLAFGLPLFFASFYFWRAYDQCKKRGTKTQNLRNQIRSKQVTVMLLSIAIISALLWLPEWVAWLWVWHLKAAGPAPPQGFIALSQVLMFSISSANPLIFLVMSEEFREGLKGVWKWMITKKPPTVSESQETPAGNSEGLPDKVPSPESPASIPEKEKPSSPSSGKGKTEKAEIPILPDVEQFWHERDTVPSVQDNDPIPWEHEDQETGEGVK
FBW7 activator = FBW7 E3 ligase activators, primary screen, biochemical, AlphaScreen, human; F-box/WD repeat-containing protein 7 (Homo sapiens), Q969H0; AlphaScreen FBW7–phospho-cyclin E peptide binding, activator screen; normalized activity (activation), % at 26.1 µM; 0.13% of 650,000 active; AID 1259310, 2017; in the data active means normalized activity above about 1.9%;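 further: purified mutant Fbw7 with reduced substrate affinity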
MITF inh = MITF inhibitors, primary screen, biochemical, AlphaScreen, human | inhibition, % at 2.6 µM | 0.91% of 650,000 active | AlphaScreen MITF homodimerization, bead proximity signal; in the data active means inhibition above about 50%;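 further: 0% = vehicle wells with protein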
* = called active by the depositor. A selection: hits, their analogues and other compounds. The true share with any hit is near 3.5%.

SMILES | TEAD-YAP inh | GPR151 activ | FBW7 activator | MITF inh
CN=c1scc(-c2ccccc2Br)n1/N=C/c1ccco1 | 2 | -2 | 0 | 22
CCC(C(=O)O)N1C(=O)/C(=C\c2ccco2)SC1=S (stereo not given) | -6 | 1 | 0 | 59*
COc1cc(/C=C(\C#N)c2ccccc2[N+](=O)[O-])ccc1O | 1 | -1 | 0 | 8
Cc1ccnc(NC(=O)C2CCCC2)c1 | -11 | 0 | 0 | 16
COC(=O)c1cc(C(=O)N2CCN(c3cccc(Cl)c3)CC2)cc([N+](=O)[O-])c1 | 63* | 1 | 0 | 4
O=C(Oc1ccc(/C=C/c2ccncc2)cc1)c1ccncc1 | 48* | -7 | 0 | -4
O=[N+]([O-])c1ccc2[nH]c(O)c(N=Nc3ccc(S(=O)(=O)O)cc3)c2c1 | -8 | -1 | 0 | 60*
O=C(c1ccccc1)N1CCN(Cc2ccccc2)CC1 | 4 | 4 | 0 | 13
CNC(=O)NC(=O)C(C)N1CCN(c2ccccn2)CC1 (stereo not given) | -5 | 1 | 1 | 15
CCOC(=O)/C(C#N)=N/Nc1ccc2c(c1)OCCO2 | -24 | -2 | 0 | 0
O=C(Nc1ccc(F)c(Cl)c1)/C(=C/c1cccc([N+](=O)[O-])c1)NC(=O)c1ccccc1Br | 8 | -1 | 0 | -10
Cc1nc2c(c(=O)[nH]1)CCN(Cc1cn(C)nc1C)C2 | 0 | 0 | 0 | 8
Fc1ccc(-c2cc(C(F)(F)F)nc(NCc3cccnc3)n2)cc1 | 40* | 0 | 0 | 14
CCc1ccccc1Nc1c2c(nc3ccccc13)CCC2 | 25 | 0 | 1 | 9
C=CCn1c(C)cc(C2=NNC(=NC3CC3)SC2)c1C | 95* | -1 | 0 | 18
Cc1ccccc1C1(CC(=O)N2CCNC(=O)CC2)CC(=O)N(Cc2ccccc2)C1=O (stereo not given) | -6 | 1 | 0 | 11
COc1ccc(OC)c(/C=C2\C(=O)ON=C2c2ccccc2)c1 | -8 | 0 | 0 | 77*
C=CCn1c(SCC(=O)OCC)nc2sc3c(c2c1=O)CCC(C(C)(C)C)C3 (stereo not given) | 38* | 0 | 0 | 2
CC(=O)NNC(=O)c1ccc(Cl)cc1 | -4 | 0 | 1 | -1
Cc1cccc(CC(=O)Nc2cnn(-c3cccc(C(=O)N4CCCO4)c3)c2)c1 | 5 | 0 | 0 | -12
COc1cccc2c1NC(c1ccc(C(=O)O)cc1)C1CC=CC21 (stereo not given) | 11 | -2 | -1 | 71*
O=C1NC(=O)C(CCc2ccccc2)(C2CCN(Cc3ccc4cccnc4c3)CC2)N1 (stereo not given) | -6 | 0 | 0 | -1
O=C1CC(C(=O)N2CCC(Oc3ccc(C(=O)NCCc4ccccc4)cc3)CC2)CN1 (stereo not given) | 80* | 0 | 0 | 10
O=C(Nc1csc2c1CCCC2)N(NC(=O)C(O)(c1ccccc1)c1ccccc1)c1ccccc1 | -3 | 0 | 0 | -5
Cc1ccccc1S(=O)(=O)Nc1cc(Br)cc2cccnc12 | 36* | 1 | 0 | 18
SMILES | TEAD-YAP inh | GPR151 activ | FBW7 activator | MITF inh
N#C/C(=C1/C(=O)Nc2ccc(Br)cc21)c1ccc2ccccc2n1 | 6 | 0 | 0 | 3
CN1C(=O)N(C)C2C1NNC(=S)N2C (stereo not given) | 61* | -1 | 0 | 11
CCOC(=O)CNc1c(N(C)C2CCCCC2)c(=O)c1=O | 1 | -1 | 0 | 7
COc1ccc2c(Cn3cnc4cc([N+](=O)[O-])ccc4c3=O)cc(=O)oc2c1 | 64* | 0 | 0 | 0
Cc1cc(N(C)C)nc(N2CCC(C(=O)NCc3cccs3)CC2)n1 | 3 | -1 | 0 | -2
Cc1cc(NC(=O)c2cccc([N+](=O)[O-])c2)no1 | 5 | -1 | 1 | 30
Cc1nc2ccccc2c(=O)n1/N=C/c1ccc(O)c(O)c1O | 3 | 0 | 0 | 57*
O=C(CSc1n[nH]c(/C=C/c2ccc(F)cc2)n1)Nc1cc(C(=O)O)cc([N+](=O)[O-])c1 | 69* | -6 | 1 | 9
COc1ccc(/C=N\Nc2cc(C)nc(-c3ccccc3O)n2)c(OC)c1 | -5 | 1 | 1 | 6
CC(=O)Nc1ccc(Nc2nc(Nc3cnccn3)nc3c2ncn3-c2ccsc2)cc1 | 29 | 4 | 3.7* | 7
Cn1c(SCC2CCCCO2)nnc1-c1ccccc1 (stereo not given) | -33 | 0 | 0 | -6
O=C(CSc1nc2c(sc(=S)n2-c2ccccc2)c(=O)n1-c1ccccc1)NC1CCCCC1 | 1 | 0 | 0 | -7
O=C(CCl)NC(Cc1ccccc1)c1ccccc1 (stereo not given) | 58* | 0 | 0 | 11
CCc1ccc2nc3sc(C(N)=O)c(N)c3cc2c1 | 92* | -3 | 0 | 11
Cc1ccc(-n2nc3c(c2NC(=O)c2cc([N+](=O)[O-])ccc2Cl)CS(=O)(=O)C3)c(C)c1 | 70* | -1 | 0 | 6
COc1ccc(NS(=O)(=O)c2c(C)cc(C)cc2C)cc1OC | 45* | 0 | 0 | 3
O=C(c1n[nH]c(=O)c2ccccc12)N1CCN(c2cccc(Cl)c2)CC1 | 55* | 0 | 0 | -5
O=C(N1CCCCCC1)N1c2ccccc2C=Cc2ccccc21 | 36* | 0 | 0 | 5
CCN(CC)c1ccc(C2NC(=O)NC(C)=C2C(=O)OCc2ccc3c(c2)OCO3)cc1 (stereo not given) | 17 | -1 | 0 | 9
CCC1=NN2C(=N)/C(=C/c3cccc(OCCOc4ccccc4C)c3)C(=O)N=C2S1 | -53 | 0 | 0 | 14
COc1ccccc1NC(=O)c1ccc(SCC(=O)N2CCN(c3ccccc3)CC2)c([N+](=O)[O-])c1 | 1 | 0 | 0 | 36
CCOc1ccccc1Nc1nc(-c2c(C)nc3ccccn23)cs1 | 7 | 0 | 0 | 0
COc1ccc(O)c(C2NC(=O)NC(C)=C2C(=O)OC(C)C)c1 (stereo not given) | -14 | 0 | 0 | 3
NC1=NC(=O)/C(=C\c2ccc(-c3cccc(Cl)c3)o2)S1 | -4 | 1 | 0 | 15
O=C(COc1ccc(Br)cc1)Nc1ccc2oc(=O)ccc2c1 | 6 | 1 | 0 | 4
SMILES | TEAD-YAP inh | GPR151 activ | FBW7 activator | MITF inh
O=c1cnnc(N/N=C/c2c(O)ccc3ccccc23)[nH]1 | 88* | -2 | 0 | 117*
C=CCNC(=O)C1CCC(=O)N1C(C)C (stereo not given) | -1 | 0 | 2.1* | -7
Cc1c(-c2ccc(-c3ccccc3)cc2)[n+](CC(=O)c2ccccc2)c2ccccn12 | 56* | 1 | 0 | 7
COc1ccc(C(=O)[C@@H]2[C@@H](c3ccsc3)C(C#N)(C#N)[C@H]3C=Cc4ccccc4N23)cc1 | 60* | 4 | 0 | 15
COc1ccc(OC)c(NS(=O)(=O)c2ccc(-c3ccccc3)cc2)c1 | 35* | 0 | 0 | 10
CC(C)OCc1cc(CN2CCOCC2)c(O)c2ncccc12 | 6 | -3 | -1 | 94*
